# Legend:
# Test in all cases: PBM binding z-score (relative to random genomic background probes); higher = stronger binding; sequences stand for … in GC…GCGATTGACAGCGTAGAATGAAGG
# [1] = test system: FXR:RXRa (NR concentration 270 nM, RXRa partner concentration 90 nM)
# Summary of the method: (§1)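 Probes were double-stranded and carried 34-nt variable regions with direct-repeat seeds, single-nucleotide variants, half-site ablations and random human genomic background sequences, printed on custom Agilent 4×180K protein-binding microarrays. Arrays were incubated 1 h with ligand-free nuclear receptor dimers in PBS pH 7.4, 2% milk, 0.02% Triton X-100, 1 mM DTT, 0.2 mg/mL BSA and 0.4 mg/ml salmon testes DNA. Antibodies against each partner (one per run) detected binding, and scanned fluorescence was regression-normalized. Binding z-scores use the random background probes as reference.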
# [2] = test system: LXRa:RXRa (NR concentration 270 nM, RXRa partner concentration 90 nM)
# Summary of the method: as §1
# [3] = test system: LXRa homodimer (NR concentration 270 nM)
# Summary of the method: as §1
# [4] = test system: LXRb:RXRa (NR concentration 270 nM, RXRa partner concentration 90 nM)
# Summary of the method: as §1
# [5] = test system: LXRb homodimer (NR concentration 270 nM)
# Summary of the method: as §1
# [6] = test system: PPARg:RXRa (NR concentration 180 nM, RXRa partner concentration 90 nM)
# Summary of the method: as §1
# [7] = test system: PPARg:RXRa 270nM:90nM, anti-RXR (NR concentration 270 nM, RXRa partner concentration 90 nM)
# Summary of the method: as §1
# [8] = test system: PPARg:RXRa 30nM:10nM, anti-RXR (NR concentration 30 nM, RXRa partner concentration 10 nM)
# Summary of the method: as §1
# [9] = test system: PPARg:RXRa 90nM:30nM, anti-RXR (NR concentration 90 nM, RXRa partner concentration 30 nM)
# Summary of the method: as §1
# [10] = test system: PPARg:RXRa DBDmut IVT, anti-RXR (DBD mutation: RXRa K156A/R161A, NR concentration 270 nM, RXRa partner concentration 90 nM)
# Summary of the method: as §1
# [11] = test system: PPARg:RXRa IVT, anti-PPARg (NR concentration 270 nM, RXRa partner concentration 90 nM)
# Summary of the method: as §1
# [12] = test system: PPARg DBDmut:RXRa IVT, anti-PPARg (DBD mutation: PPARg1 K132A/R137A, NR concentration 270 nM, RXRa partner concentration 90 nM)
# Summary of the method: as §1
# [13] = test system: PPARg DBDmut IVT, anti-PPARg (DBD mutation: PPARg1 K132A/R137A, NR concentration 270 nM)
# Summary of the method: as §1
# [14] = test system: PPARg homodimer (NR concentration 180 nM)
# Summary of the method: as §1
# [15] = test system: PXR:RXRa (NR concentration 270 nM, RXRa partner concentration 90 nM)
# Summary of the method: as §1
# [16] = test system: PXR homodimer (NR concentration 270 nM)
# Summary of the method: as §1
# [17] = test system: RARa:RXR (NR concentration 270 nM, RXRa partner concentration 90 nM)
# Summary of the method: as §1
# [18] = test system: RARa homodimer (NR concentration 270 nM)
# Summary of the method: as §1
# [19] = test system: RARb:RXRa (NR concentration 270 nM, RXRa partner concentration 90 nM)
# Summary of the method: as §1
Sequence,PBM binding z-score [1],PBM binding z-score [2],PBM binding z-score [3],PBM binding z-score [4],PBM binding z-score [5],PBM binding z-score [6],PBM binding z-score [7],PBM binding z-score [8],PBM binding z-score [9],PBM binding z-score [10],PBM binding z-score [11],PBM binding z-score [12],PBM binding z-score [13],PBM binding z-score [14],PBM binding z-score [15],PBM binding z-score [16],PBM binding z-score [17],PBM binding z-score [18],PBM binding z-score [19]
CAAACTAGGTCAAAGGTCAAAGCCGAGCCAACCA,8.47,7.19,5.21,7.3,2.55,13.1,11.3,13.6,13,8.36,8.57,2.64,1.45,4.45,6.85,1.41,9.13,2.5,5.94
CCGACTTGGGCAAAGGTTACCATACTCAGTACGA,0.847,1.32,0.214,1.68,-0.6,6.45,6.29,5.67,7.54,0.755,2.56,-0.26,-0.659,0.915,1.45,0.0117,2.35,-0.0307,1.92
GGAACGAGCGCAAAGTTGATAGCATCTGTCGACG,-0.856,-0.827,-0.68,-1.1,-1.22,1.51,3.31,0.951,2.9,-0.42,-0.495,-0.634,-1.33,-1.01,-0.773,-0.719,-0.723,-0.818,-0.372
CCTACTGGGCCATTCAGAGGTCATTGTTCATATG,2.55,4.4,6.96,3.77,0.5,1.98,3.18,0.535,2.16,4.55,4.17,0.178,-0.495,2.5,4.71,2.33,4.2,0.216,2.97
AGTCAAAGTTCAGCACGAGGTAACGTAAAGCACG,4.45,4.19,1.47,2.23,0.567,4.88,5.1,2.2,4.2,-0.116,2.28,0.538,0.124,1.92,3.35,1.01,3.13,1.12,4.66
AAATGTAGGTTAAGGGTCATTCAGGTTGGTTCGC,5.31,4.71,3.07,4.53,1.39,11.7,9.63,10.5,10.8,8.02,8.07,2.18,2.05,3.58,5.32,2.61,5.42,2.02,3.7
TCAGATAGGTAAAGGTGAAAGTCGAACGATATGA,0.962,1.49,-0.219,1.3,-0.401,2.56,3.99,4.4,4.3,2.81,2.22,0.559,0.38,1.31,0.975,0.0879,1.75,0.371,2.16
CCTACTGGGCCAATGTCATTGATCAGTCAAAGCA,-0.931,-0.71,-0.956,-0.421,-0.826,0.865,0.774,-0.129,0.12,3.94,2.99,-0.0732,-0.746,-0.246,-0.427,-0.747,-0.51,-1.11,0.363

# — the supplement of paper PMC6555819
